Bioassay records (PubChem)
Hits are enriched below; roughly 3.4% of the tested compounds scored in any of these assays.
PLC-gamma1 inh: PLC-gamma1 (human) inhibition, primary screen. P19174. purified PLC-gamma1, fluorogenic substrate, fluorescence. inhibition, % at 12.2 µM. 0.84% of 370,000 active. AID 720700; in the data active = inhibition above about 9.5%
ADAM10 inh: ADAM10 inhibition, QFRET primary screen | O14672 | recombinant ADAM10, EDANS/DABCYL FRET peptide cleavage, 3 h | inhibition, % at 7 µM | 0.62% of 370,000 active;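 active = inhibition above a per-campaign cutoff equal to the mean of compounds falling between control-based bounds plus 3 SD, cut at about 20% in these data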
KLK7 zymogen act: activators of human kallikrein-7 zymogen; activation, % at 7 µM; purified proKLK7, EDANS-DABCYL substrate fluorescence; 100% is mature enzyme control, 0% vehicle; P49862; 0.9% of 370,000 active; AID 652039;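 active = activation above the mean of all tested compounds plus 3 SD, computed per campaign excluding outliers beyond control limits, cut at about 13% in these data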
Target sequence (P49862 whole entry, looked up): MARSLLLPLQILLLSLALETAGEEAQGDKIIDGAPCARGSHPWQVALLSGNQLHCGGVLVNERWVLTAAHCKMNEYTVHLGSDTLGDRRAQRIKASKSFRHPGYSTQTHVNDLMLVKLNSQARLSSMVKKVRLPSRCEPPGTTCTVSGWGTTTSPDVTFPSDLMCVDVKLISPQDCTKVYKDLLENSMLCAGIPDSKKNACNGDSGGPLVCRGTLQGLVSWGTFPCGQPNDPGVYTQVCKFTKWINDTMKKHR
ADAM17 inh: inhibitors of human ADAM17. 0.83% of 370,000 active. inhibition, % at 6.95 µM. recombinant ADAM17, EDANS/DABCYL FRET peptide cleavage. AID 720648;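 active = inhibition above the mean of compounds lying between control limits plus 3 SD, set per campaign, cut at about 8.5% in these data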
PLC-beta3 inh: blocks human PLC-beta3 enzyme activity | Q01970 | Purified PLC-beta3, fluorogenic substrate, fluorescence | inhibition, % at 12.2 µM | 0.18% of 370,000 active | AID 720704; in the data active = inhibition above about 11%
sPLA2-III inh: Blocks human group III sPLA2 activity. Q9NZ20. QFRET BODIPY PC-A2 liposome hydrolysis, fluorescence. inhibition, % at 12.2 µM. 0.56% of 370,000 active;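 active = inhibition above mean plus 3 SD of compounds lying within the high and low control bounds, cut at about 19% in these data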
ADAM10 confirm: confirmation of inhibitors of human ADAM10. AID 743208. shares compounds with ADAM10 inh. ADAM10 QFRET peptide cleavage, EDANS fluorescence. inhibition, % at 6.95 µM. 1% of 2,100 active;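 active = inhibition above about 20% chosen separately for each screening run, limit read from the data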
ADAM17 ctr: inhibits human ADAM17 in ADAM10 exosite counter-screen. 0.5% of 2,100 active. ADAM17 QFRET peptide cleavage, EDANS fluorescence. inhibition, % at 6.95 µM. shares compounds with ADAM10 inh;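 active = mean triplicate inhibition above the solvent-only control wells' mean plus 3 SD, cut at about 12% in these data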
ADAM10 counter: inhibits human ADAM10 in ADAM17 exosite counter-screen; shares compounds with ADAM17 inh; recombinant ADAM10, EDANS/DABCYL FRET peptide cleavage, 3 h; inhibition, % at 6.95 µM; 47% of 2,900 active; AID 743256;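 active = mean inhibition over the triplicate runs exceeds the activity threshold set in the earlier primary screen, cut at about 20% in these data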
ADAM17 confirm: human ADAM17 inhibition, confirmation; recombinant ADAM17, EDANS/DABCYL QFRET peptide cleavage; shares compounds with ADAM17 inh; AID 743257; 65% of 2,900 active; inhibition, % at 6.95 µM;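 active = mean inhibition across replicates above the hit cutoff set in the primary screen, cut at about 8.5% in these data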
Each line names hits and unclear results; the compound was inactive in the other large screens (follow-up assays come after a bar, where shown).

COc1ccc(-c2csc3ncnc(Oc4cccc5ccc(C)nc45)c23)cc1	ADAM10 inh 21, ADAM17 inh 8.9 | ADAM10 confirm inactive | ADAM17 ctr inactive | ADAM10 counter inactive | ADAM17 confirm inactive
COc1ccc2c(c1)cc(C(=O)N[C@@H](Cc1ccccc1)C(=O)O)n2C	none
CCN(c1ccccc1)S(=O)(=O)c1cc(C(=O)Nc2ccc(Br)cc2)ccc1F	ADAM10 inh 24.1, ADAM17 inh 12.1 | ADAM10 confirm inactive | ADAM17 ctr inactive | ADAM10 counter 25.7 | ADAM17 confirm 12.9
Cc1ccc(S(=O)(=O)N(C)C[C@H]2Oc3cc(Br)ccc3S(=O)(=O)N([C@H](C)CO)C[C@H]2C)cc1	ADAM10 inh 30.6, ADAM17 inh 17.0 | ADAM10 confirm inactive | ADAM17 ctr inactive | ADAM10 counter inactive | ADAM17 confirm inactive
COc1cc(/C=N/NC(=O)COc2ccc(Cl)cc2)ccc1OS(=O)(=O)c1ccc(C)cc1	ADAM10 inh 27, ADAM17 inh 11 | ADAM10 confirm inactive | ADAM17 ctr inactive | ADAM10 counter 51 | ADAM17 confirm 34
CCc1ccc(NC(=O)c2ccc(F)c(S(=O)(=O)NCC3COc4ccccc4O3)c2)cc1 (stereo unspecified)	ADAM10 inh 28.7, ADAM17 inh 13.3 | ADAM10 confirm inactive | ADAM17 ctr inactive | ADAM10 counter 43.0 | ADAM17 confirm 18.9
COc1ccc(C(=O)OCC(=O)Nc2ccc(Cl)c(C(F)(F)F)c2)c(OC)c1OC	ADAM10 inh 20, ADAM17 inh 8.7 | ADAM10 confirm inactive | ADAM17 ctr inactive | ADAM10 counter 23 | ADAM17 confirm 13
CCOC1=C2CN(S(=O)(=O)c3ccccc3)[C@@H](c3ccccc3)C[C@H]2[C@H]2C(=O)N(c3ccccc3)C(=O)[C@H]2C1	none
NC(=O)C1=C[C@H](C2CCCCC2)C[C@H](OCc2ccc(CO)cc2)O1	ADAM10 inh 20.2, ADAM17 inh 8.9 | ADAM10 confirm inactive | ADAM17 ctr inactive | ADAM10 counter inactive | ADAM17 confirm inactive
CCN(CC)c1ccc(NC(=O)/C=C\c2ccccc2Cl)cc1	ADAM10 inh 26.8, ADAM17 inh 14.3 | ADAM10 confirm inactive | ADAM17 ctr inactive | ADAM10 counter 37.7 | ADAM17 confirm 18.8
C/C(CCS(=O)(=O)c1ccccc1)=N/O	none
O=S(=O)(Nc1ccc(C(O)(C(F)(F)F)C(F)(F)F)cc1)c1cccs1	none (no result: KLK7 zymogen act)
COc1ccccc1-c1coc2cc(OC(=O)N3CCOCC3)ccc2c1=O	none
CCOC(=O)c1c(-c2ccccc2)csc1NC(=O)CSc1nc(N)cc(N)n1	ADAM10 inh 26, ADAM17 inh 13 | ADAM10 confirm inactive | ADAM17 ctr inactive | ADAM10 counter inactive | ADAM17 confirm 9.8
CN1CCC(N(C)C(=O)c2ccc(Cl)c(S(=O)(=O)Nc3cc(Cl)ccc3Cl)c2)CC1	none
CCCN1CCN(S(=O)(=O)c2ccc(-n3cnnn3)cc2)CC1	none
C=CCC[C@@H](Cc1ccc(F)cc1)C(=O)OC[C@@H]1CCCN1C(=O)[C@H](CC=C)CC(=O)N[C@H](CO)Cc1ccccc1	ADAM10 inh 27.5, ADAM17 inh 9.4 | ADAM10 confirm inactive | ADAM17 ctr inactive | ADAM10 counter 28.1 | ADAM17 confirm 12.2
Nc1nc2ncc(CNc3ccc(C(=O)N[C@@H](CCC(=O)O)C(=O)O)cc3)nc2c(=O)[nH]1	none
CCCCCC(=O)N1C[C@H](n2cc(-c3ccc(F)cc3)nn2)[C@@H](O)C[C@@H]1c1ccc(Cl)cc1	ADAM10 inh 31, ADAM17 inh 13 | ADAM10 confirm inactive | ADAM17 ctr inactive | ADAM10 counter 26 | ADAM17 confirm 13
COc1cccc(NC(=O)N2CC[C@@H]3[C@H]2c2cc(-c4cccc(C#N)c4)ccc2N(C)[C@@H]3CO)c1	none
COc1cccc(NC(=O)C2(C)CCCN2C(=O)C(C)C)c1OC (stereo unspecified)	none
O=C(CN(c1cccc(Br)c1)S(=O)(=O)c1ccccc1)N/N=C/c1cc([N+](=O)[O-])ccc1O	ADAM10 inh 26.8, ADAM17 inh 16.2 | ADAM10 confirm inactive | ADAM17 ctr inactive | ADAM10 counter 28.1 | ADAM17 confirm 16.7
CC(=Nc1ccccc1C(F)(F)F)c1ccncc1	none
COc1ccc(NC(=O)CN(C)C(=O)c2cn(-c3ccccc3)nc2-c2ccc(Cl)cc2)cc1	ADAM10 inh 20, ADAM17 inh 10 | ADAM10 confirm inactive | ADAM17 ctr inactive | ADAM10 counter 38 | ADAM17 confirm 18
COc1cccc(NC(=S)N(Cc2ccccn2)Cc2ccccc2Cl)c1	ADAM10 inh 21.5, ADAM17 inh 9.3 | ADAM10 confirm inactive | ADAM17 ctr inactive | ADAM10 counter 23.6 | ADAM17 confirm 12.9
COc1ccc(OC)c(S(=O)(=O)N2CCCCC2C(=O)N2CCN(Cc3ccc(F)cc3)CC2)c1 (stereo unspecified)	none
Nc1[nH]c(C(=O)c2ccccc2)c(-c2cccc(C(F)(F)F)c2)c1C(=O)NCCc1c[nH]c2ccccc12	ADAM10 inh 24, ADAM17 inh 9.0 | ADAM10 confirm inactive | ADAM17 ctr inactive | ADAM10 counter 27 | ADAM17 confirm 14
CCC(CC)CN1CCC(CN2C(=S)NC[C@@H]2Cc2ccccc2)CC1	none
Cc1ccccc1NC(C)C(=O)N/N=C/c1ccccc1OCc1cccc(Br)c1 (stereo unspecified)	ADAM10 inh 23.8, ADAM17 inh 9.7 | ADAM10 confirm inactive | ADAM17 ctr inactive | ADAM10 counter inactive | ADAM17 confirm 13.9
COc1ccc(C2=Nc3ccccc3NC(=O)C2N(C(=O)c2ccnc3ccccc23)c2ccccc2)cc1 (stereo unspecified)	ADAM10 inh 33, ADAM17 inh 17 | ADAM10 confirm inactive | ADAM17 ctr inactive | ADAM10 counter 21 | ADAM17 confirm 15
Cc1cc(Cn2nc(-c3ccccc3)cc2C(=O)NCc2cccc(Br)c2)on1	ADAM10 inh 37, ADAM17 inh 11 | ADAM10 confirm inactive | ADAM17 ctr inactive | ADAM10 counter 24 | ADAM17 confirm 16
CC(C)Cn1c2c(c(O)c(C(=O)Nn3c(Cc4ccccc4)nc4ccccc4c3=O)c1=O)CCCC2	none
CCOC(=O)C1=CN(Cc2cccc(F)c2)S(=O)(=O)NC1CCc1ccccc1 (stereo unspecified)	ADAM10 inh 21, ADAM17 inh 12 | ADAM10 confirm inactive | ADAM17 ctr inactive | ADAM10 counter 51 | ADAM17 confirm 20
